Screening results: PubChem BioAssay, National Center for Advancing Translational Sciences (NCATS)
Hits are enriched below; roughly 7.3% of the tested compounds scored in any of these assays.
FMDV antiviral: foot and mouth disease virus antiviral activity; FMDV antiviral cell-based qHTS; Potency, µM (top dose mostly 57.9 µM), without a hit: at the highest dose activity change, negative = inhibition, most hits filed as inhibitors; 410,000 compounds, 1.2% hits; AID 1159524; calls by dose curve; tested in HEK293T cells; further: read-out not given here; potency means the concentration at half of the fitted maximal effect; nearly all actives have a fitted effect of over 45% in size
HCMV antiviral: human cytomegalovirus inhibition. HFF cells, HCMV-luciferase reporter, 72 h; hits give low values. activity change, negative = inhibition, % at 57.5 µM. 410,000 compounds, 4.5% hits; in the data active means activity change below about -60%; inconclusive means no clear call, values can overlap the other calls; inactive means above about -39%
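Two-dose cell screen: HFF monolayers treated with compounds and infected with luciferase-expressing HCMV at 1 PFU/cell, 72 h at 37C, then lysed for luciferase measurement.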
HCV inhibitor: inhibitors of hepatitis C virus infection; Huh7.5.1 HCVcc-Cre infection, luciferase reporter, 44 h; Potency, µM (series often up to 41.8 µM), without a hit: top-dose activity change, negative = inhibition, actives largely listed as inhibitors; 340,000 compounds, 3.4% hits; active means well fitted inhibition curve with a large enough effect; inconclusive means small, poorly fitted or top-dose-only effect, or another doubt; inactive means no such curve, though single readings can be large or run the other way; further: potency means the concentration at half of the fitted maximal effect
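A cell-based infection assay in which seeded cells (1,000 per well) receive test compound after 4 h, are inoculated with HCVcc-Cre at approximately 0.5 moi, and are incubated 44 h before luminescence detection.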
VACV Venus inh: vaccinia inhibition (Venus reporter); Vaccinia virus Venus reporter expression, fluorescence; AID 720580; 330,000 compounds, 0.46% hits; Potency, µM (top dose mostly 36.5 µM), for inactives: at the highest dose activity change, negative = inhibition, hits mostly inhibitors; calls by dose curve; tested in A549 cells; further: potency means the concentration at half of the fitted maximal effect; nearly all actives have a fitted effect of over 30% in size
Vaccinia mCherry: vaccinia inhibition (mCherry reporter). 310,000 compounds, 0.63% hits. Vaccinia virus mCherry reporter infection, fluorescence. Potency, µM (doses to about 36.5 µM), inactives show at the highest dose activity change, negative = inhibition, hits mostly inhibitors; calls by dose curve; tested in A549 cells; further: potency means the concentration at half of the fitted maximal effect; nearly all actives have a fitted effect of over 35% in size
* marks the source's active call; other numbers are inactive results; i = inactive; ? = inconclusive; nt = not tested or not shown; [ ] = another dose, or the depositor's remark. On the % scale 0 is the no-effect control and ±100 the full control effect.

SMILES	FMDV antiviral	HCMV antiviral	HCV inhibitor	VACV Venus inh	Vaccinia mCherry
CCN(CC)S(=O)(=O)c1cccc(NC(=O)COC(=O)c2[nH]c(C)c(C(C)=O)c2C)c1	11µM*	-85*	nt	?	-28%
COc1ccc(NC(=O)/C(C#N)=C/c2c(C)nn(-c3ccc(F)cc3)c2Cl)cc1OC	22µM*	-15	-4%	nt	nt
O=C(C[n+]1ccccc1Br)c1ccc(F)cc1	nt	nt	nt	-9%	-13%
C[C@@H]1COc2cc(NCCCN3CCOCC3)ccc2S(=O)(=O)N1	nt	2	nt	nt	nt
COCC(=O)N1CCC(Oc2ccc(C(=O)N(C)CCCC3CCCC3)cc2)CC1	?	-67*	?	nt	nt
O=c1/c(=C/c2ccc([N+](=O)[O-])cc2)sc2n1CCCN=2	23%	-91*	-7%	-12%	nt
COc1ccc(CCNC(=O)CCN2C(=O)COc3ccc(C)cc32)cc1OC	-11%	-8	2.8µM*	nt	nt
Cc1nn(-c2cccc(C(F)(F)F)c2)c(Cl)c1/C=N/Nc1cccc(C(=O)O)c1	-18%	152	0%	-14%	i
CC1CC(NC(=O)/C=C/C(=O)O)CC(C)(C)C1 (configuration not stated)	9%	2	?	-6%	i
COc1ccc(CNCc2c(C(=O)O)c(C)n(Cc3ccccc3C)c2C)c(OC)c1	36%	84	nt	-8%[7.34 µM]	-18%[7.34 µM]
CC1(O)CCN2C(=O)CCc3cccc1c32 (configuration not stated)	-18%	-61*	-11%	nt	nt
O=C(c1ccccc1)N1CCN(C(=O)c2nn3c(C(F)(F)F)cc(-c4ccccc4)nc3c2Br)CC1	-25%	24	?	-8%	-16%
Cc1nsc(Nc2ccc([N+](=O)[O-])cc2)c1C#N	-9%	-64*	-15%	-2%	-13%
Cc1ccccc1NC(=O)Cc1nc(COC(=O)c2ccc([N+](=O)[O-])cc2)cs1	8%	-11	-14%	-6%	-10%
CC1=CC(C)(C)n2c(O)c(N=NC(N)=S)c3cc(C)cc1c32	-24%	-68*	?	nt	nt
O=c1c(-c2cccc(Cl)c2)nc2cncnc2n1Cc1ccccc1Cl	-6%	nt	nt	nt	nt
Oc1c(C(Nc2cccc(C(F)(F)F)c2)c2ccncc2)ccc2cccnc12 (configuration not stated)	-16%	-99*	6.3µM*	?	?
COc1ccc(NC(=O)c2noc3c2CCCC3)cc1Cl	58%	98	nt	4%	-4%
O=C(O)c1ccc(N/N=C/c2cc(Br)cs2)cc1	-72%	-33	14%	8%	3%
C(=C\c1ccccc1)/CN1CCN(C(c2ccccc2)c2ccccc2)CC1	0%	?	1%[8.37 µM]	-25%	i
O=C(CCC(=O)N1CCN(c2ccccc2F)CC1)N1CCN(c2ccc(F)cc2)CC1	22µM*	-62*	?	-18%	-13%
Cc1cc(O)c2c(c1O)C(=O)[C@]13C(=C2O)C(=O)[C@@H]2[C@@H](O)[C@H]1[C@@H]1[C@H](O)[C@H]3C(=O)C3=C(O)c4c(O)cc(C)c(O)c4C(=O)[C@]312	?	nt	5µM*	?	?
CC/C(=C/c1sc2ccccc2[n+]1CC)SC	?	-6	?	-14%	i
CCCC(=O)NC(c1ccc(C)cc1)c1ccc2cccnc2c1O (configuration not stated)	-16%	nt	3.5µM*	?	?
Cc1cc(=O)n(CCc2ccccc2)c(O)c1C#N	8%	5	-9%	-5%	nt
SMILES	FMDV antiviral	HCMV antiviral	HCV inhibitor	VACV Venus inh	Vaccinia mCherry
COC(=O)C1=C(c2ccc(F)cc2OCc2ccccc2)C[C@@H]2CC[C@H]1N2C(=O)NCCCc1ccccc1	-30%	-26	10µM*	?	-6%
CCCCSP1(=S)NCCCN1	-1%	-13	21%	10%	nt
N#CC(=C(O)CN1CCN(c2ccccc2F)CC1)c1nc(-c2ccccc2)cs1	8%	-71*	2%	-23%	-12%
CC(C)C[C@H]1CNC(=S)N1C[C@H]1CCCN1C[C@H](Cc1ccccc1)N1C[C@H](Cc2ccc(O)cc2)N(CC2CCCCC2)C1=S	-23%	-22	nt	-21%	-10%
C=CCOc1ccccc1CN(C(=O)CCl)c1ccc2c(c1)OCO2	?	-99*	?	-13%	i
Cc1cccc(NC(=O)CNC(=O)Cc2ccc(S(=O)(=O)N3CCOCC3)s2)c1C	-3%	-104*	5%	nt	nt
CC1CCN(C(CC(=O)c2ccccc2)C(=O)c2ccccc2)CC1 (configuration not stated)	-17%	-86*	-10%	22%	-4%
CCCCNc1nccnc1-c1cccc(C=O)c1	-20%	30	nt	3%	-2%
CN1CCCC(CNC(=O)c2cnn(-c3nccc(-c4cccs4)n3)c2C2CC2)C1 (configuration not stated)	-15%	nt	nt	-1%	-12%
C[n+]1c2n(c3ccccc31)N=C(c1ccc(-c3ccccc3)cc1)CS2	?	-99*	7.1µM*	?	-24%
C=C1C(=O)[C@@]23C[C@H]4[C@@H]5[C@@]6(C)CCC[C@@]57[C@@H]2[C@@H](O)[C@@H]1C[C@H]3[C@H]7N4C6	25µM*	-77*	-45%	?	?
CC1(C(=O)N/N=C/c2c(F)c(F)c(F)c(F)c2F)CC1(Cl)Cl (configuration not stated)	-22%	?	11µM*	1%	-7%
CC(C)CC(=O)/C(=C/c1ccc(N(C)C)cc1)n1cncn1	-1%	-60*	-1%	-16%	-1%
COCC(C)n1c(-c2ccc3c(c2)NC(=O)CO3)csc1=Nc1ccc(OC(F)F)cc1 (configuration not stated)	20µM*	-88*	10µM*	?	?
CC(C)(C)n1nnnc1C(CCc1ccccc1)N1CCC(n2c(=O)[nH]c3ccccc32)CC1 (configuration not stated)	32µM*	-99*	nt	-23%	-20%
C[C@H](CO)N1C[C@H](C)[C@@H](CN(C)C(=O)Nc2cccc(F)c2)OCc2cn(nn2)CCCC1=O	nt	24	nt	nt	nt
Cc1ccc(CCNC(=O)c2cn(C)c3ccc(S(=O)(=O)N4CCCCC4)cc3c2=O)cc1	0%	-2	nt	-20%	?
COc1ccc2c(c1)[nH]c1c(N3CCN(Cc4ccc5c(c4)OCO5)CC3)ncnc12	6.3µM*	-39	?	?	?
CCOC(=O)c1cc(C)n(Cc2ccc(OCC)c(OC)c2)c1C	?	-8	11µM*	nt	nt
Cc1cc2nc(CCN(C(=S)NCC3CCCO3)C3CCCC3)[nH]c2cc1C (configuration not stated)	0%	-63*	11µM*	nt	nt
O=C(O)CCSc1nnc(-c2ccc3c(c2)OCO3)o1	-15%	-75*	-5%	-10%	-18%
O=C(CSc1nc2ccccc2n1CC(=O)N1CCOCC1)N1CCCC1	-21%	1	9%	-3%	-7%
CC(C)NS(=O)(=O)c1ccc(OCC(=O)N2CCN(Cc3ccc4c(c3)OCO4)CC2)c(Cl)c1	?	-68*	11µM*	-29%	?
Cc1cc(C)cc(S(=O)(=O)c2cnc3ccccc3n2)c1	?	-14	-7%	0%	2%
CC1CC(C)(C)CC2(C1)NC(=O)N(CC(=O)N1CCN(Cc3ccc(C#N)cc3)CC1)C2=O (configuration not stated)	?	-84*	1.4µM*	-25%	?
CC1CCCN(CCOCCOc2ccc(Cl)cc2Br)C1 (configuration not stated)	-57%	-30	-29%	nt	nt
O=S(=O)(c1ccc(-c2cc(C(F)(F)F)on2)s1)N1CCN(c2cccc(Cl)c2)CC1	-16%	-11	nt	-9%	-18%
